Pf growth 48h = P. falciparum growth inhibition at 48 hours (one generation); P. falciparum luciferase growth in erythrocytes, 48 h; Potency, µM (highest dose often 28.7 µM), actives largely listed as inhibitors; hit rate 5.9% among 310,000
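Parasite viability was followed by luminescence of a genomically integrated firefly luciferase. Cultures held 0.1% parasitemia at 2% hematocrit (final), incubated under 5% CO2 at 37 C.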
Pf growth 96h = P. falciparum growth inhibition at 96 hours; P. falciparum luciferase reporter growth, 96 h; Potency, µM (titrated, usually from 28.7 µM), usual class: inhibitors; hit rate 6.9% among 320,000; AID 504834
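Compounds incubated with erythrocytes infected by luciferase-expressing P. falciparum (2% hematocrit, 0.05% parasitemia final) for 96 hours, 37 C in 5% CO2. Growth inhibition scored as decreased luciferase luminescence.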
HCMV inh = blocks human cytomegalovirus replication; AID 1259415; hit rate 4.5% among 410,000; HFF cells, HCMV-luciferase reporter, 72 h; active compounds read low; activity change, negative = inhibition, % at 57.5 µM; in the data active = activity change below about -60%; inconclusive = no clear call, values can overlap the other calls; inactive = above about -39%
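Two compound doses tested in HFFs infected with HCMV-luciferase, MOI 1 PFU/cell, 72 h at 37C. Lysate luminescence read with OneGlo; data normalized against buffer-only and 10uM Salinomycin inhibitor controls.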
Cycloheximide cs = counter-screen hit for Shiga toxin inhibitors, cycloheximide; cell reporter, cycloheximide protein synthesis inhibition counterscreen; max response, %; hit rate 12% among 300,000; AID 2314; in the data active = max response mostly above about 13%, no sharp cut-off; inactive = mostly below about 14%; note: read at 38.3 µM for the half of the compounds with a filed dose
Shiga inhibitor = blocks Shiga toxin action in Vero cells; inhibition, % at 38.7 µM; hit rate 9.2% among 290,000; Vero cells, Shiga toxin protein synthesis inhibition reporter; in the data active = inhibition mostly above about 28%, no sharp cut-off; inactive = mostly below about 43%
Each line names hits and unclear results; the compound was inactive in the other large screens. A selection: hits, their analogues and other compounds. The true share with any hit is near 20%. Unless noted, calls come from the whole dose curve; as a rule, active = well fitted inhibition curve with a large enough effect; inconclusive = small, poorly fitted or top-dose-only effect, or another doubt; inactive = no such curve, though single readings can be large or run the other way.

CN(Cc1ccon1)Cc1cn[nH]c1-c1ccc(-c2ccccc2)cc1	Cycloheximide cs 30
Cc1ccc(N=Nc2c(N)nn(-c3ccccc3)c2N)cc1	Cycloheximide cs 63, Shiga inhibitor 91
COc1cccc(NC(=O)CC(=O)c2ccc([N+](=O)[O-])cc2)c1	Cycloheximide cs 51, Shiga inhibitor 71
CC1CCCC(C)N1C(=O)CSc1nnnn1-c1cccc2c1CCCC2 (centres undefined)	Pf growth 48h inconclusive, Pf growth 96h inconclusive
COC(C(=O)Nc1ccc(F)cc1)c1ccccc1 (centres undefined)	none
CCC(=O)Oc1c(Sc2ccc(Cl)cc2)c(C)nn1C(C)(C)C	none (no result: Pf growth 48h, Pf growth 96h, Cycloheximide cs, Shiga inhibitor)
CN(c1ccc(Cl)cc1)S(=O)(=O)c1nnc(NC(=O)C2CCCCC2)s1	none (no result: Pf growth 48h, Pf growth 96h, Cycloheximide cs, Shiga inhibitor)
Cc1ccc(C(=O)Nn2cnc3ccccc3c2=O)cc1C	Cycloheximide cs 44, Shiga inhibitor 83
CCN(C(=O)Cc1c(C(=O)O)[nH]c2ccccc12)c1cc(OC)ccc1OC	Pf growth 48h inconclusive, Pf growth 96h 7.38µM
S=C(NCc1ccccc1)NCc1cccc(Cl)c1	Pf growth 96h 3.7µM, HCMV inh inconclusive
O=c1c2ccccc2nc2oc3ccccc3n12	Pf growth 96h 13µM, Cycloheximide cs 42, Shiga inhibitor 84
CC(C)c1ccc(/C=C/C(=O)Nc2nc3ccc([N+](=O)[O-])cc3s2)cc1	Pf growth 48h inconclusive, Pf growth 96h 2.3µM, HCMV inh inconclusive
CCOc1ccc(CCNC(=O)c2ccc(CS(=O)(=O)Cc3ccccc3Cl)o2)cc1OCC	none (no result: Pf growth 48h, Pf growth 96h, Cycloheximide cs, Shiga inhibitor)
CN(C)C(=C(C#N)C#N)N1CCN(c2ccc(Cl)cc2)CC1	HCMV inh inconclusive
Cc1cc(OCC(=O)NCCN2CCOCC2)c2c(C)c(C)c(=O)oc2c1	none
CCCN(c1ccc(C(C)C)cc1)S(=O)(=O)c1ccc2c(c1)n(C)c(=O)c(=O)n2C	none (no result: Pf growth 48h, Pf growth 96h, Cycloheximide cs, Shiga inhibitor)
CCN1CCN(c2sc(S(=O)(=O)CC)nc2S(=O)(=O)c2ccc(C)cc2)CC1	HCMV inh -72 (no result: Pf growth 48h, Pf growth 96h, Cycloheximide cs, Shiga inhibitor)
COc1ccc(NC(=S)Nc2cccc([N+](=O)[O-])c2)cc1	HCMV inh -96
CCCC(=O)Nc1ccc(NC(=O)c2ccccc2)nc1	Cycloheximide cs 20.8, Shiga inhibitor 39.6
Cc1c(C)c2c(OCC(=O)Nc3cccnc3)cc3c(c2oc1=O)CCC(C)(C)O3	Pf growth 48h inconclusive, Pf growth 96h 4.1µM
O=C(COC(=O)c1ccc2c(c1)OCCO2)NCCC1=CCCCC1	Pf growth 96h inconclusive, Cycloheximide cs 23, Shiga inhibitor 100
CC1(C)CNC(=O)CC(C)(C)N1	none
Cc1ccc(NC(=O)c2ccc(N/N=C/c3cccc(O)c3)c([N+](=O)[O-])c2)cc1	Pf growth 48h inconclusive, Pf growth 96h 5.2µM, HCMV inh -87
CN(/C=C/c1c([N+](=O)[O-])c(=O)n(C)c(=O)n1C)c1ccccc1	none
COC(=O)Cc1c(O)ccn(CCc2c[nH]c3ccccc23)c1=O	HCMV inh inconclusive
CC(C)(C)NC(=O)COC(=O)/C=C/c1ccccc1[N+](=O)[O-]	Cycloheximide cs 24, Shiga inhibitor 38 (no result: Pf growth 48h)
CCOc1cc(/C=C2\SC(=S)N(N3CCOCC3)C2=O)ccc1O	none
COc1ccc(CNC(=O)c2cc3c(=O)[nH]c4ccccc4c3n2C)c(OC)c1	none (no result: Pf growth 48h, Pf growth 96h, Cycloheximide cs, Shiga inhibitor)
COc1ccccc1C1C2=C(N=c3s/c(=C/c4cccc(OCC(=O)O)c4)c(=O)n31)c1ccccc1CC2 (centres undefined)	Pf growth 48h 10µM, Pf growth 96h inconclusive, HCMV inh inconclusive
Cc1ccc(-n2ncc3c2CC(C)(C)CC3NC(=O)CCc2ccc(=O)[nH]n2)cc1 (centres undefined)	Pf growth 96h 13.1µM
COc1ccc(CC(=O)Nc2ccc3nc(C)sc3c2)cc1OC	HCMV inh inconclusive
Cc1ccc([N+](=O)[O-])cc1NC(=S)NC(=O)C(C)(C)C	Cycloheximide cs 14.0
CCCCn1c(N)c(N(CC(C)C)C(=O)C2=NN(c3cc(C)ccc3C)C(=O)CC2)c(=O)[nH]c1=O	none (no result: Cycloheximide cs, Shiga inhibitor)
CC(=O)N1CCc2cc(S(=O)(=O)NCCC(=O)N3CCN(Cc4ccccc4)CC3)ccc21	Pf growth 48h inconclusive, Pf growth 96h inconclusive, HCMV inh -66.1
CN(C)c1cc[n+](CC(=O)Nc2cccc([N+](=O)[O-])c2)cc1	Pf growth 48h inconclusive, Pf growth 96h inconclusive, HCMV inh inconclusive
Cc1ccc2c(COC(=O)c3c(C)noc3C)cc(=O)oc2c1	none
CCN(CC)c1ccc(/C=N/NC(=O)c2cccc(S(=O)(=O)Nc3ccccc3OC)c2)c(O)c1	Pf growth 48h 9.3µM, Pf growth 96h 12µM, HCMV inh -103
Cc1ccnc(NC2CCCCC2)c1	Cycloheximide cs 30.6, Shiga inhibitor 108.9
CC1CN(C(=O)c2ccc(NS(=O)(=O)c3ccc(F)c(F)c3)cc2)CC(C)O1 (centres undefined)	Pf growth 48h inconclusive (no result: Cycloheximide cs, Shiga inhibitor)
Cc1ccc(-n2nc(C(=O)N3CCN(c4cccc(C(F)(F)F)c4)CC3)c3c4ccccc4n(C)c3c2=O)cc1	none (no result: Pf growth 48h, Pf growth 96h, Cycloheximide cs, Shiga inhibitor)
Cc1ccc(S(=O)(=O)CCNC(=O)Cc2ccc(Cl)cc2)cc1	none
COc1ccc(S(=O)(=O)N2CCOCC2)cc1NS(=O)(=O)/C=C/c1ccccc1	none
CCC(=O)N1c2ccccc2CC1C(=O)NCCc1ccccc1Cl (centres undefined)	none (no result: Pf growth 48h, Pf growth 96h, Cycloheximide cs, Shiga inhibitor)
CCN(CC)CCCNC(=O)c1[nH]c2ccccc2c1Sc1ccc(Cl)cc1	Pf growth 48h 13µM, Pf growth 96h 13µM
Cc1nc(CS(=O)(=O)c2ccccc2)cc(Sc2ccc(Cl)cc2)n1	Pf growth 48h inconclusive, Pf growth 96h inconclusive, Cycloheximide cs 27.2, Shiga inhibitor 55.3
CC(C)CN(C(=O)COC(=O)C12CC3CC(CC(Cl)(C3)C1)C2)c1c(N)n(Cc2ccccc2)c(=O)[nH]c1=O	Pf growth 48h 4.7µM, Pf growth 96h inconclusive (no result: Cycloheximide cs, Shiga inhibitor)
O=C(COc1ccccc1[N+](=O)[O-])Nc1ccc(-c2nc3ccccc3s2)cc1	none (no result: Pf growth 48h, Pf growth 96h, Cycloheximide cs, Shiga inhibitor)
CCOC(=O)C1CCCN(C(=O)c2ccc3oc(CCc4ccccc4)nc3c2)C1 (centres undefined)	Pf growth 96h inconclusive, Cycloheximide cs 39
O=C(Nc1ccn(Cc2ccccc2)n1)c1ccc2c(c1)OCO2	Cycloheximide cs 24.2, Shiga inhibitor 42.1
O=C(Nc1ccc(Br)cc1)c1cc([N+](=O)[O-])cc([N+](=O)[O-])c1	Pf growth 48h 2.6µM, HCMV inh inconclusive (no result: Shiga inhibitor)
CCOC(=O)c1ccc(NC(=O)c2cccc(S(=O)(=O)N3c4ccccc4CC3C)c2)s1 (centres undefined)	Pf growth 48h 11.7µM, Pf growth 96h inconclusive, HCMV inh -69.4
C=CCN(CC=C)C(=O)C1CCN(S(=O)(=O)c2ccc(N3CCCC3=O)cc2)CC1	Pf growth 96h 7.4µM
CCCN1CCC(=O)N([C@H](CSc2ccc(C)cc2)CC(C)C)CC1	Pf growth 48h inconclusive, Cycloheximide cs 71, Shiga inhibitor 62
COc1ccc2sc(NC(=O)c3ccco3)nc2c1	HCMV inh inconclusive, Cycloheximide cs 23
COc1ccc(CC(=O)NCc2nnc(SCC(=O)Nc3cccc(F)c3)n2C)cc1	Pf growth 96h inconclusive
c1nnc(NC2=NCCCCC2)s1	Pf growth 96h 5.9µM, Cycloheximide cs 22

High-throughput results deposited in PubChem by National Center for Advancing Translational Sciences (NCATS).
